GPR151 ag – human GPR151 activation; PathHunter beta-arrestin GPR151 cells, luminescence; activation, % at 11.2 µM; 650,000 compounds, 1% hits; AID 1508602; in the data active = activation above about 4.9%;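 also: 0% = median of compound wells and 100% = cells with positive control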
Target sequence (Q8TDV0 whole entry, looked up): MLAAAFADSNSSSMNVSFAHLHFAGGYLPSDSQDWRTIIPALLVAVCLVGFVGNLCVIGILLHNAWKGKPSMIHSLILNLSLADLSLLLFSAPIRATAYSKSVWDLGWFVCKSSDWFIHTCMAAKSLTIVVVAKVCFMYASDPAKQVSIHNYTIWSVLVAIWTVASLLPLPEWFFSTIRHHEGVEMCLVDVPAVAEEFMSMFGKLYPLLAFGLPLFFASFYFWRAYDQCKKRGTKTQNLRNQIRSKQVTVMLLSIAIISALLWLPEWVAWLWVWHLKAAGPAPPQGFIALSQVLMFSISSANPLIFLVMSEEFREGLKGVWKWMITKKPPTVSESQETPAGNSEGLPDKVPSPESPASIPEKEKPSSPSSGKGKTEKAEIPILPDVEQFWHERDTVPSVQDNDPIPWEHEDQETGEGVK
MITF inh – human MITF inhibition, primary screen. O75030. AID 1259374. inhibition, % at 2.6 µM. AlphaScreen MITF homodimerization, bead proximity signal. 650,000 compounds, 0.91% hits; in the data active = inhibition above about 50%;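 also: 0% = vehicle wells with protein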
FBW7 act – human FBW7 E3 ligase activation, primary screen | Q969H0 | AID 1259310 | normalized activity (activation), % at 26.1 µM | AlphaScreen FBW7–phospho-cyclin E peptide binding, activator screen | 650,000 compounds, 0.13% hits; in the data active = normalized activity above about 1.9%;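 also: purified mutant Fbw7 with reduced substrate affinity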
TEAD-YAP inh – TEAD-YAP interaction inhibition. inhibition, % at 9.12 µM. HEK-TIYL cells, TEAD-Gal4/YAP UAS-luciferase luminescence. 640,000 compounds, 1.4% hits; in the data active = inhibition above about 32%;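 also: 0% = median of test compound wells and 100% = reference inhibitor wells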
MITF inh conf – confirmation of human MITF inhibitors; AID 1259372; inhibition, % at 2.6 µM; 4,700 compounds, 16% hits; AlphaScreen MITF homodimerization, biotin/His-MITF beads; shares compounds with MITF inh;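 active = inhibition above a cutoff derived from the DMSO control wells, cut at about 28% in these data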;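 also: 0% = MITF dimer wells with DMSO only; inhibitors lower the bead chemiluminescence by keeping MITF from dimerizing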
AS interf DR – counter-screen: compounds optically interfering with AlphaScreen. shares compounds with MITF inh. AID 1259373. IC50, µM. 480 compounds, 6% hits. AlphaScreen optical interference counterscreen, cell-free; call rule not given here
AS interf ctr – optically interferes with AlphaScreen signal; shares compounds with MITF inh; 4,700 compounds, 7.6% hits; LysRS AlphaScreen counterscreen, signal interference, triplicate; AID 1259376; inhibition, % at 2.6 µM;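 active = inhibition above a cutoff derived from the DMSO control wells, cut at about 30% in these data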
Starred values were filed as active, the others as inactive; nt = not tested or not shown. Only some compounds are listed: those with a hit (about 3.5% of all), similar ones and a draw of the others.

SMILES | GPR151 ag | MITF inh | FBW7 act | TEAD-YAP inh | MITF inh conf | AS interf ctr | others
C=CCN1C(=O)/C(=C\c2ccccc2C)C(=O)NC1=S | -2 | -10 | 0 | 3 | nt | nt
CCn1cc([N+](=O)[O-])c(C(=O)Nc2ccc(S(=O)(=O)Nc3ncccn3)cc2)n1 | -1 | 1 | 0 | 2 | nt | nt
CCOC(=O)C1=C(C)NC2=C(C(=O)C(C(=O)OCC)C(c3ccc(OC)cc3)C2)C1c1cc(OC)ccc1OC (centres undefined) | 0 | 116* | 0 | 0 | -10 | -7
N=C1S/C(=C\c2ccco2)C(=O)N1c1nonc1N | -1 | 82* | 0 | -43 | 60* | 2 | AS interf DR=>7
Cc1ccccc1NC(=O)N1CCC(Cn2cnc3ccccc32)CC1 | -1 | -8 | 0 | -7 | nt | nt
Cc1cccc(C)c1OCCOCCN1CCN(C)CC1 | 2 | 64* | 0 | -1 | 21 | 16
COCCCN1C(=S)NC2c3cc(Br)ccc3OC1(C)C2C (centres undefined) | 2 | 19 | 0 | 0 | nt | nt
CCC/C=N/NC(=O)c1ccc(Cl)cc1 | 0 | -2 | 0 | -12 | nt | nt
COc1ccc(Cl)cc1NC(=S)Nc1ccc([N+](=O)[O-])cc1 | -1 | 11 | 0 | -14 | nt | nt
COc1ccccc1N1CCN(S(=O)(=O)c2ccc(F)c(C(=O)Nc3ccc(Cl)cc3)c2)CC1 | -1 | 9 | 0 | 8 | nt | nt
c1ccc(CCCN2CCN(Cc3ccco3)CC2)cc1 | 1 | 55* | 0 | 6 | 0 | 12
O=C1CCCN1CCCNc1nc(NCCCN2CCCC2=O)c2ncn(CCN3CCCC3=O)c2n1 | -2 | 10 | 0 | -9 | nt | nt
CCC1CN(CCNC(=O)C2CCC(=O)N2)Cc2cc(OC)ccc2O1 (centres undefined) | 0 | -1 | 0 | -3 | nt | nt
O=C1ON=C(c2ccccc2)/C1=C/C=C/c1ccco1 | -1 | 38 | 0 | -8 | nt | nt
Cc1cc(Cl)ccc1OCCN1CCNCC1 | 0 | 73* | 0 | 9 | -4 | 0
CCN1CCN(c2cc(C)c3ccc(OC)cc3n2)CC1 | 1 | 64* | 0 | -2 | 1 | 7
COC(=O)c1ccc(NC(=O)CN2CCN(Cc3nc4ccccc4n3C)CC2)cc1 | 0 | 70* | 0 | 2 | 3 | 20
Fc1ccc(C2=NC3(CCCCC3)NC2=S)cc1 | 3 | -8 | 0 | 0 | nt | nt
CCN1CCN(CCOc2cccc(Cl)c2Cl)CC1 | 2 | 72* | 0 | -2 | 8 | 14
O=S(=O)(Nc1nccnc1-c1ccc(CO)cc1)c1ccc(F)cc1 | -1 | 17 | 1 | 2 | nt | nt
CCOC(=O)c1sc(NC(=O)CN2C(C)CCCC2C)c(C(=O)OCC)c1C (centres undefined) | 2 | 58* | 0 | -3 | -5 | 3
CCOC(=O)c1c(NC(=O)CN2CCN(CC)CC2)sc2c1CCC2 | 2 | 80* | 0 | -2 | 7 | 7
O=C1CCCN1CCn1cnc2c(NCCN3CCOCC3)nc(NCCN3CCOCC3)nc21 | 0 | 12 | 0 | 4 | nt | nt
CCCCN1COc2c(cc(Cl)c3cccnc23)C1 | 0 | 78* | 0 | 41* | 73* | 100*
CC(O)CNCCCOc1ccc(Cl)cc1C(C)(C)C (centres undefined) | 1 | 52* | 0 | 7 | -8 | 57*
SMILES | GPR151 ag | MITF inh | FBW7 act | TEAD-YAP inh | MITF inh conf | AS interf ctr | others
Cc1ccc(CNC(=O)CNC(=S)N(Cc2cccs2)C2CCCCC2)cc1 | 0 | 0 | 0 | 9 | nt | nt
Cc1cnc(Nc2ccncc2)cc1Nc1ccccc1C(N)=O | 0 | 1 | 0 | -1 | nt | nt
O=C(c1cccs1)N1CCC(N2CCCCCC2)CC1 | -2 | 55* | 1 | 9 | -7 | -7
Cc1cc(OCC(=O)Nc2ccc(S(=O)(=O)NC(C)C)cc2)ccc1Br | 0 | 3 | 0 | -9 | nt | nt
Nc1n[nH]c(CC(=O)N(Cc2ccco2)C2(C(=O)Nc3ccccc3)CCCCC2)n1 | -1 | 66* | 0 | -6 | 96* | 101*
COc1ccc2oc(=O)c(-c3cn4cccnc4n3)cc2c1 | 0 | 72* | 0 | -26 | 4 | 12
CNc1nc(Nc2ccc(C)c(C)c2)c2nccnc2n1 | -2 | 0 | 1 | 6 | nt | nt
COc1ccc(NC(=O)Cn2c(=O)n(Cc3ccccc3)c(=O)c3cccnc32)cc1 | 2 | 1 | 0 | 2 | nt | nt
COc1cc(CN2CCN(Cc3ccccc3[N+](=O)[O-])CC2)cc(OC)c1OC | 2 | 62* | 0 | 9 | -1 | 5
CC1=C(C(=O)Nc2ccccc2C(F)(F)F)C(c2ccc3c(c2)OCO3)C2=C(CC(c3ccccc3)CC2=O)N1 (centres undefined) | -1 | 10 | 0 | 5 | nt | nt
COc1cc(NC(=O)c2cnn3c2NC(c2ccc(F)cc2)CC3C(F)(F)F)cc([N+](=O)[O-])c1 (centres undefined) | 1 | -2 | 0 | 2 | nt | nt
O=Cc1cc(Cl)ccc1OCCCN1CCN(Cc2ccccc2)CC1 | 0 | 57* | 0 | -4 | 5 | 10
Cc1ccc2nc(C3CCN(S(=O)(=O)c4ccc5c(c4)OCCO5)CC3)[nH]c2c1 | 1 | 66* | 0 | 8 | 12 | 19
COc1cc(CN2CCN(Cc3cc(OC)c(OC)c(OC)c3)CC2)c([N+](=O)[O-])cc1OC | 0 | 58* | 0 | -4 | 15 | 18
FC(F)(F)c1ccc(CN2CCSCC2)cc1 | -1 | 58* | 0 | 8 | 9 | 17
C/C=C/c1ccc(OCCOCCNC(C)CC)c(OC)c1 (centres undefined) | 0 | 70* | 0 | 5 | 5 | 4
CCCNC(=O)c1ccc(N2CCC3(CC2)OCCO3)c(NC(=O)c2cc3ccccc3oc2=O)c1 | 1 | 9 | 0 | -5 | nt | nt
CCN(CC)c1ccc(C(=O)Nn2c(-c3ccc(OC)c(OC)c3)nc3ccccc3c2=O)cc1 | 0 | 9 | 0 | 25 | nt | nt
COc1ccccc1N1C(=O)c2ccc(F)cc2C1=O | 0 | 11 | 0 | -1 | nt | nt
O=P(O)(O)C(Sc1ccc(Cl)cc1)P(=O)(O)O | 2 | 96* | 0 | nt | 106* | -8 | AS interf DR=>6.5
O=C(ON1C(=O)CCC1=O)c1cccs1 | 0 | -5 | 0 | 5 | nt | nt
OCCN(Cc1ccccc1)Cc1cccc(F)c1 | 0 | 57* | 1 | -18 | 9 | 9
CCOC(=O)c1c(NC(=O)C(C)(C)C)sc2c1CC(C)(C)NC2(C)C | 0 | 1 | 0 | 2 | nt | nt
O=S(=O)(c1cc(Cl)ccc1Cl)N1CCC(c2ccccc2)C1 (centres undefined) | 0 | -3 | 0 | 1 | nt | nt
Cc1ccc(S(=O)(=O)N2CCN(Cc3ccccc3C(F)(F)F)CC2)cc1 | 2 | 67* | 0 | -38 | 4 | 12
CCN(Cc1ccccc1)C(=O)C1CCCCC1 | -1 | 13 | 0 | -2 | nt | nt
CCN1CCN(CCOCCOc2ccc(F)cc2)CC1 | 0 | 70* | 0 | 8 | 32* | 10 | AS interf DR=>6.5
